Where “and” joins values, the source holds several entries; their conditions need not be identical. Equal values may be shown once. Records with an inconclusive call do not appear. The source holds several records for some structures; these can differ, active in one and inactive in another. Calls of active or inactive are those of the source. The calls were made as follows, unless noted: active = hit-call score of the fitted dose curve at least 0.9, where 1 is the maximum; inactive = score below 0.9.
Key:
[1] = target: Nuclear respiratory factor 1 (Homo sapiens) (UniProt Q16656); assay: ATG_NRF1_CIS: Attagene CIS-FACTORIAL HepG2 Assay for human Nuclear Respiratory Factor 1 (NRF1) Orphan Gene (AID 2282987); settings: HepG2 NRF1 cis-element reporter, Attagene multiplex; actives raise or lower the signal
Chain of Nuclear respiratory factor 1 (Homo sapiens) (Q16656 whole entry, looked up): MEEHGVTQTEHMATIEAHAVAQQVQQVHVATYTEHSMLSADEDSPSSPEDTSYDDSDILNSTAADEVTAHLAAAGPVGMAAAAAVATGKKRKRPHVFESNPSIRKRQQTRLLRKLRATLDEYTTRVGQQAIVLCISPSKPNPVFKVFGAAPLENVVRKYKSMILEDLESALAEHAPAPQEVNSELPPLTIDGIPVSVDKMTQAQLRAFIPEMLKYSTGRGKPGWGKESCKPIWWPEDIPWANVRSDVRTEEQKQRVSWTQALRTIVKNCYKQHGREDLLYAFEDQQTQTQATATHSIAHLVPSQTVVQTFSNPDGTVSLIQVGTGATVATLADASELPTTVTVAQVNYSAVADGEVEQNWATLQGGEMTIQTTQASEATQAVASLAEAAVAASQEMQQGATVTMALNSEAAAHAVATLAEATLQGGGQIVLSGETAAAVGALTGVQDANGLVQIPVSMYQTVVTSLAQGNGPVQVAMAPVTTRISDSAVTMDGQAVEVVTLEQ
How it was run: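 Transcriptional reporter readout, one component of a 52-endpoint multiplexed HepG2 panel. Exposure 24 h; mRNA detected via RT-PCR and fluorescent capillary electrophoresis; fitting in both directions against DMSO.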

[2] = ATG_NFI_CIS: Attagene CIS-FACTORIAL HepG2 Assay for human Nuclear Factor I (NFI) (AID 2282989); settings: HepG2 cis-regulatory reporter, NFI response element transcription; actives raise or lower the signal
How it was run: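 HepG2, transient MRTU, 24 h exposure; RNA→cDNA→PCR→FAM label→HpaI→CE fluorescence. Bidirectional fit, DMSO = baseline.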

[3] = target: Myc proto-oncogene protein (Homo sapiens) (UniProt P01106); assay: ATG_Myc_CIS: Attagene CIS-FACTORIAL HepG2 Assay for human Myelocytomatosis (Myc) Proto-Oncogene Transcription Factor (AID 2282990); settings: HepG2, Attagene cis-reporter transcription factor activity; actives raise or lower the signal
Chain of Myc proto-oncogene protein (Homo sapiens) (P01106 whole entry, looked up): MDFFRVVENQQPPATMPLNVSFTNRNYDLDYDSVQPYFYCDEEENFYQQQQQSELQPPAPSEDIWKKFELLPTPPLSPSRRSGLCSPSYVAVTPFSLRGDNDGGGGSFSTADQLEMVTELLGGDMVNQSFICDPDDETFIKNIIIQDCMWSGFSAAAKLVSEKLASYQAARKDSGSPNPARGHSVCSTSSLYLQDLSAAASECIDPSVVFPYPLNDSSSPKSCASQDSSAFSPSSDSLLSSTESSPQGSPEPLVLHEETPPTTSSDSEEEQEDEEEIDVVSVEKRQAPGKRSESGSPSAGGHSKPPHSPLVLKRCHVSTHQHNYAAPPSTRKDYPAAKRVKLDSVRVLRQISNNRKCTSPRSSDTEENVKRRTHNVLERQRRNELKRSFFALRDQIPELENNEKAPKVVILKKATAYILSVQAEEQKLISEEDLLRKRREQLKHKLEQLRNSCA
How it was run: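 DMSO-normalised, bidirectionally fitted reporter mRNA signal. HepG2 cells transfected with cis reporter constructs, treated 24 h; transcripts detected by RT-PCR, 6-FAM primer extension and CE.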

[4] = ATG_NRF2_ARE_CIS: Attagene CIS-FACTORIAL HepG2 Assay for human Nuclear Factor Erythroid 2 Related Factor 2 (NFR2) response to Antioxidant Response Elements (ARE) (AID 2282992); settings: HepG2 Attagene ARE/NRF2 reporter, transcription factor activity; actives raise or lower the signal;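 as to AC50: reporter mRNA level measured by RT-PCR and capillary electrophoresis fluorescence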
How it was run: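 Readout: reporter mRNA quantified by RT-PCR plus FAM-labelled primer extension, HpaI digestion and capillary electrophoresis, 24 h after dosing transfected HepG2 cells. Gain or loss of signal is fitted bidirectionally against DMSO baseline.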

[5] = ATG_Oct_MLP_CIS: Attagene CIS-FACTORIAL HepG2 Assay for human Octamer-Binding Transcription Factor (Oct) (AID 2282993); settings: HepG2 Attagene cis-factorial Oct reporter, mRNA; actives raise or lower the signal
How it was run: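 Multiplexed cis-reporter assay in human liver HepG2 cells, 24 h incubation. Reporter RNA amplified and labelled, then resolved by capillary electrophoresis; DMSO serves as negative control and baseline.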

[6] = BSK_3C_TissueFactor: BioMAP Diversity Plus: 3C Assay for Tissue Factor Biomarker Activity (AID 2282997); settings: BioMAP 3C HUVEC, tissue factor biomarker readout; actives raise or lower the signal
How it was run: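 Tissue factor on primary human umbilical vein endothelium was read by ELISA 24 h after dosing, gain or loss relative to DMSO. Cytotoxicity ran alongside via SRB (0.1%, TCA-fixed, 560 nm).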

[7] = BSK_3C_uPAR: BioMAP Diversity Plus: 3C Assay for Urokinase-type plasminogen activator receptor (uPAR) Biomarker Activity (AID 2282998); settings: BioMAP 3C HUVEC, uPAR biomarker ELISA; actives raise or lower the signal
How it was run: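 Dose primary human umbilical vein endothelial cells, incubate 24 h, measure cell-surface uPAR by ELISA, then fit the signal in both directions against the DMSO negative control.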

[8] = BSK_3C_VCAM1: BioMAP Diversity Plus: 3C Assay for Vascular cell adhesion molecule 1 (VCAM1) Biomarker Activity (AID 2282999); settings: BioMAP 3C HUVEC, VCAM1 ELISA, cytokine-stimulated; actives raise or lower the signal
How it was run: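 Vascular primary endothelium (human umbilical vein) was exposed to chemicals and assayed 24 h later. VCAM-1 levels came from ELISA, with DMSO serving as baseline for bidirectional fitting.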

[9] = BSK_4H_Eotaxin3: BioMAP Diversity Plus: 4H Assay for Eotaxin 3 Biomarker Activity (AID 2283000); settings: primary human endothelial cells (HUVEC); actives raise or lower the signal
How it was run: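 Human umbilical vein endothelial cells (BSK_4H system) dosed with test chemical; Eotaxin-3 (CCL26) measured by ELISA 24 h after dosing. Bidirectional curve fitting relative to DMSO negative control as baseline.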

[10] = target: human Peroxisome Proliferator-activated Receptor alpha (PPARa), PPARA (gene 5465) (UniProt Q07869); assay: ATG_PPARa_TRANS: Attagene TRANS-FACTORIAL HepG2 Assay for human Peroxisome Proliferator-activated Receptor alpha (PPARa) (AID 2283001; active = hit-call score of the fitted dose curve at least 0.9, where 1 is the maximum;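 as to AC50: potency for gain of reporter signal over DMSO so agonist or activator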)
Chain of human Peroxisome Proliferator-activated Receptor alpha (PPARa), PPARA (gene 5465) (Q07869 whole entry, looked up, the tested form may be a part): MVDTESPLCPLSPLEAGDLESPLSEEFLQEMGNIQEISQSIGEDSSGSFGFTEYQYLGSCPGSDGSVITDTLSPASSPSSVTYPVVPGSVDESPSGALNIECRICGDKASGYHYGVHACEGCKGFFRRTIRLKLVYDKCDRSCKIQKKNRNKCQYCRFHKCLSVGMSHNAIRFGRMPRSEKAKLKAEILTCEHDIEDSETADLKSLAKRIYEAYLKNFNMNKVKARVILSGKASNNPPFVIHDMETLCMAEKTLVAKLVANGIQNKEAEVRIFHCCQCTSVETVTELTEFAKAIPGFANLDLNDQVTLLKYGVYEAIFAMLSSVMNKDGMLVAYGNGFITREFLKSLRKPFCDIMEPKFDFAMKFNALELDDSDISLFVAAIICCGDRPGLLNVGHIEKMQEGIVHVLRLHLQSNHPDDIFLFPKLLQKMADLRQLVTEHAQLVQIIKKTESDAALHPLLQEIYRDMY
How it was run: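 Exposure: 24 h, transiently transfected HepG2 cells. Endpoint: GAL4-UAS reporter mRNA, RT-PCR with capillary electrophoresis fluorescence. Baseline: DMSO; increases fitted.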

[11] = read-out: Intercellular Adhesion Molecule 1 (ICAM1), ICAM1 (gene 3383); assay: BSK_3C_ICAM1: BioMAP Diversity Plus: 3C Assay for Intercellular Adhesion Molecule 1 (ICAM1) Biomarker Activity (AID 2283003); settings: primary human endothelial cells (HUVEC); actives raise or lower the signal
How it was run: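 Using DMSO as baseline, bidirectional curve fitting was applied to ICAM-1 ELISA signals from HUVEC in the 3C system, measured 24 h after compound addition.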

[12] = BSK_3C_Proliferation: Cell Proliferation Assessment in the BioMAP Diversity Plus: 3C Assay (AID 2283006); settings: primary human endothelial cells (HUVEC);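 as to AC50: potency may reflect either rise or fall in cell number versus DMSO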
How it was run: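 Measured here: sulforhodamine B (0.1%) staining of TCA-fixed sub-confluent umbilical vein endothelial cultures 48 h post-dosing, absorbance 560 nm. DMSO served as negative control and baseline; both signal gain and loss were modelled.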

[13] = target: Nuclear receptor subfamily 1 group I member 2 (Homo sapiens) (UniProt O75469); assay: ATG_PXR_TRANS: Attagene TRANS-FACTORIAL HepG2 Assay for human Pregnane X Receptor (PXR) (AID 2283008; active = hit-call score of the fitted dose curve at least 0.9, where 1 is the maximum)
Chain of Nuclear receptor subfamily 1 group I member 2 (Homo sapiens) (O75469 whole entry, looked up, the tested form may be a part): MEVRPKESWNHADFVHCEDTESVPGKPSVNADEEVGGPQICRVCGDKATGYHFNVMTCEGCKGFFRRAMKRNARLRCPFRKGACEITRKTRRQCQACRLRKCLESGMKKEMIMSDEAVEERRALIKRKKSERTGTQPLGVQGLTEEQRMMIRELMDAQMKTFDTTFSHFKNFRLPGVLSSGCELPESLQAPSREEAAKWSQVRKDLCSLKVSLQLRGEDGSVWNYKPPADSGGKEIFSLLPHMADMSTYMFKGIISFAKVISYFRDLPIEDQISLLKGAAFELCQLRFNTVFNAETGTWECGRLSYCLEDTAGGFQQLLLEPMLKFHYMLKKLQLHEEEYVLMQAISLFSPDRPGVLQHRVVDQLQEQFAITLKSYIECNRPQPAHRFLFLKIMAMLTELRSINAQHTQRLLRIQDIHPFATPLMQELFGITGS
How it was run: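 Trans-factorial format: exogenous NR-Gal4 fusion activity, not endogenous factor, in transfected human HepG2 liver cells. After 24 h dosing, RNA isolated, reverse-transcribed, amplified and resolved by capillary electrophoresis; induction scored versus DMSO.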

[14] = ATG_NF_kB_CIS: Attagene CIS-FACTORIAL HepG2 Assay for human Nuclear Factor Kappa B (NF-kB) (AID 2282991); settings: HepG2 Attagene cis-factorial NF-kB reporter mRNA; actives raise or lower the signal
How it was run: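 HepG2, transient multi-reporter transfection, cis promoter elements (endogenous TFs). 24 h exposure. Total RNA → RT → PCR → 6-FAM label → HpaI → CE. Gain/loss vs DMSO.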

[15] = target: Cellular tumor antigen p53 (Homo sapiens) (UniProt P04637); assay: ATG_p53_CIS: Attagene CIS-FACTORIAL HepG2 Assay for human p53 Transcription Factor (AID 2282994); settings: HepG2 p53 cis-element reporter, Attagene mRNA; actives raise or lower the signal
Chain of Cellular tumor antigen p53 (Homo sapiens) (P04637 whole entry, looked up): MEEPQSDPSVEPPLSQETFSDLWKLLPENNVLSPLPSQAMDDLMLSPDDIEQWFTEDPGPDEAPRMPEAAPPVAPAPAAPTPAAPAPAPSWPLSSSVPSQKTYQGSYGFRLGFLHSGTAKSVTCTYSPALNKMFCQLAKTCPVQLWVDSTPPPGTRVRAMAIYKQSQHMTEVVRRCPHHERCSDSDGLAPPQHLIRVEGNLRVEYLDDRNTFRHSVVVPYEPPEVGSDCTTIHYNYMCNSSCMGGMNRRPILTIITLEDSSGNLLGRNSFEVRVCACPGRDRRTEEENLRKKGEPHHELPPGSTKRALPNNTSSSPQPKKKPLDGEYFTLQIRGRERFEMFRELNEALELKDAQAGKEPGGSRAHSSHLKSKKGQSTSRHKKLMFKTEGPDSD
How it was run: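 Read-out: reporter mRNA by RT-PCR plus capillary electrophoresis with fluorescence detection. Human HepG2 liver cells carried transfected multi-reporter cis-element constructs, dosed 24 h. Gain or loss of signal fitted bidirectionally against DMSO control.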

[16] = target: human Peroxisome Proliferator-activated Receptor delta (PPARd), PPARD (gene 5467) (UniProt Q03181); assay: ATG_PPARd_TRANS: Attagene TRANS-FACTORIAL HepG2 Assay for human Peroxisome Proliferator-activated Receptor delta (PPARd) (AID 2283002; active = hit-call score of the fitted dose curve at least 0.9, where 1 is the maximum)
Chain of human Peroxisome Proliferator-activated Receptor delta (PPARd), PPARD (gene 5467) (Q03181 whole entry, looked up, the tested form may be a part): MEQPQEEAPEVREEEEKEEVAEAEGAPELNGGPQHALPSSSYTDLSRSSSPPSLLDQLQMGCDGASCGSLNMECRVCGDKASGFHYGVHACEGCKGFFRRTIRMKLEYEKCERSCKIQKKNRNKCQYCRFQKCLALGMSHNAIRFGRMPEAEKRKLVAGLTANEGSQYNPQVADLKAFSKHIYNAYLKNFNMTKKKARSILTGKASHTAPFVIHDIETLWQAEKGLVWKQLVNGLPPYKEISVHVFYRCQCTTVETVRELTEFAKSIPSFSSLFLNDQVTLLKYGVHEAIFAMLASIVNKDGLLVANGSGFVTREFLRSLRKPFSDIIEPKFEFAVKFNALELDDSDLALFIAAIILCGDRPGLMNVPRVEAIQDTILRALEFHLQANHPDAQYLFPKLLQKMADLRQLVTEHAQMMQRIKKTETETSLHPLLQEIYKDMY
How it was run: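 Measured quantity: GAL4-UAS reporter transcript induction in HepG2 after 24 h chemical dosing, with NR-Gal4 chimeras supplied by transient transfection. Detection by RT-PCR and capillary electrophoresis; upward fit against DMSO.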

[17] = target: Retinoic acid receptor alpha (Homo sapiens) (UniProt P10276); assay: ATG_RARa_TRANS: Attagene TRANS-FACTORIAL HepG2 Assay for human Retinoic Acid Receptor alpha (RARa) (AID 2283005; active = hit-call score of the fitted dose curve at least 0.9, where 1 is the maximum)
Chain of Retinoic acid receptor alpha (Homo sapiens) (P10276 whole entry, looked up, the tested form may be a part): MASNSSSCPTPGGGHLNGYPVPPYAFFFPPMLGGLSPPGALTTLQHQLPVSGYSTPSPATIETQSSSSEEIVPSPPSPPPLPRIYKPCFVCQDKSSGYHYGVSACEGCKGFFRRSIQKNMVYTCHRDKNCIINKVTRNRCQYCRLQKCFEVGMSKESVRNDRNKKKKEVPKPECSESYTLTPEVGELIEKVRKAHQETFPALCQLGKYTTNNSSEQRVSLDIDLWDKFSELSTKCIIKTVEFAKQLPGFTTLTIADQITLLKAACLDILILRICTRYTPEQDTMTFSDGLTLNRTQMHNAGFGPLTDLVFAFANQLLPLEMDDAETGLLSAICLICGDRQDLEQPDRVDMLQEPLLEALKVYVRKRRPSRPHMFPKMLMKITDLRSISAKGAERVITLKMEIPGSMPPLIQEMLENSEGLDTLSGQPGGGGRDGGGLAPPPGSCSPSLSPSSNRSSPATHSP
How it was run: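 HepG2 cells transiently transfected with multiple reporter units expressing chimeric RARα-GAL4 fusion, with GAL4-UAS-driven reporters. After 24 h compound exposure, reporter mRNA induction quantified by RT-PCR and capillary electrophoresis with fluorescent labeling; gain-of-signal fitted relative to DMSO control.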

[18] = target: Peroxisome proliferator-activated receptor gamma (Homo sapiens) (UniProt P37231); assay: ATG_PPARg_TRANS: Attagene TRANS-FACTORIAL HepG2 Assay for human Peroxisome Proliferator-activated Receptor-gamma (PPARg) (AID 2283007; active = hit-call score of the fitted dose curve at least 0.9, where 1 is the maximum)
Chain of Peroxisome proliferator-activated receptor gamma (Homo sapiens) (P37231 whole entry, looked up): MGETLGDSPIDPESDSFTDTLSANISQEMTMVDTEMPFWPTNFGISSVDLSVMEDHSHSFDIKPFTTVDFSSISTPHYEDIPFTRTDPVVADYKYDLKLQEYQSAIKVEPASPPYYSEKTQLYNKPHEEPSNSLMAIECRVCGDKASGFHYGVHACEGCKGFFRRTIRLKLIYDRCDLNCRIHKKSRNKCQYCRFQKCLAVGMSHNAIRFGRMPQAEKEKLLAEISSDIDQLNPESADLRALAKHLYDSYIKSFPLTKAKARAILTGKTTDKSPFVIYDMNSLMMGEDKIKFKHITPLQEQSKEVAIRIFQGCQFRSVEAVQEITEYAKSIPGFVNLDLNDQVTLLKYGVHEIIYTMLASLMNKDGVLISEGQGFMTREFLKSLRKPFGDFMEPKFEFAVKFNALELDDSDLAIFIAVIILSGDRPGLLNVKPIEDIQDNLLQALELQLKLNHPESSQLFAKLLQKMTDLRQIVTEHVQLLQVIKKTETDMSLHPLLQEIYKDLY
How it was run: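 Multiplexed reporter transcription units in HepG2, 24 h dosing, reporter transcripts quantified by fluorescent RT-PCR and capillary electrophoresis. Increase over DMSO scored.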

[19] = target: human Retinoic Acid Receptor gamma (RARg), RARG (gene 5916) (UniProt P13631); assay: ATG_RARg_TRANS: Attagene TRANS-FACTORIAL HepG2 Assay for human Retinoic Acid Receptor gamma (RARg) (AID 2283009; active = hit-call score of the fitted dose curve at least 0.9, where 1 is the maximum)
Chain of human Retinoic Acid Receptor gamma (RARg), RARG (gene 5916) (P13631 whole entry, looked up, the tested form may be a part): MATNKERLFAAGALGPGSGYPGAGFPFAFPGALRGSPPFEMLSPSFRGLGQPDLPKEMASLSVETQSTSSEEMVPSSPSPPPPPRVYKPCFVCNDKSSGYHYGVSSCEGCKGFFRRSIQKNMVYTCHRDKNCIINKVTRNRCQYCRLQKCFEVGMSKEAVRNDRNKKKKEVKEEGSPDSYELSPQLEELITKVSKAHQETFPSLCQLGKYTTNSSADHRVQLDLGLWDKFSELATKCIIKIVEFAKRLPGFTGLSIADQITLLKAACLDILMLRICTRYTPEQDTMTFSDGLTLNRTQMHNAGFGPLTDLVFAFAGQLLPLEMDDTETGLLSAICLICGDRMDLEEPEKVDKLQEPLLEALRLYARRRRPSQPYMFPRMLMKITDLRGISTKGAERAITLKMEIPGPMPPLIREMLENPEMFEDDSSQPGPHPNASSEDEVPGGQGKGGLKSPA
How it was run: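 Gain-of-signal relative to DMSO is reported from fluorescent capillary electrophoresis of RT-PCR reporter products. These came from HepG2 cells expressing transfected RARg-GAL4 chimeras with UAS reporters, harvested 24 h after dosing.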

[20] = target: human Retinoic Acid Receptor beta (RARb), RARB (gene 5915) (UniProt P10826); assay: ATG_RARb_TRANS: Attagene TRANS-FACTORIAL HepG2 Assay for human Retinoic Acid Receptor beta (AID 2283004; active = hit-call score of the fitted dose curve at least 0.9, where 1 is the maximum)
Chain of human Retinoic Acid Receptor beta (RARb), RARB (gene 5915) (P10826 whole entry, looked up, the tested form may be a part): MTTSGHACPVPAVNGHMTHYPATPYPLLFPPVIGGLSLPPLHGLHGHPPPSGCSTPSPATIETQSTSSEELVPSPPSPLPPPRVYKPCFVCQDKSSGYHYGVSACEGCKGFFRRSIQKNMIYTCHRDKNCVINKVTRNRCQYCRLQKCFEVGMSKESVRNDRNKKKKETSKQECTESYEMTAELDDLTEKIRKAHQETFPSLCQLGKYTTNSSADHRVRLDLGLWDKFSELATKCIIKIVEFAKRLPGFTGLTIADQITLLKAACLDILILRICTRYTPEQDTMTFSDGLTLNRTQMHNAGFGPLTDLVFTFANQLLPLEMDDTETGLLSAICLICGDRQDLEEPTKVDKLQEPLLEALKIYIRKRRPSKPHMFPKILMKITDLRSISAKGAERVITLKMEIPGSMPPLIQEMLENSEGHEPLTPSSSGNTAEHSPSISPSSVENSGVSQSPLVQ
How it was run: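 Induction of reporter mRNA from a chimeric RARb-Gal4 construct was measured by RT-PCR, FAM labelling, HpaI digestion and capillary electrophoresis. Measurements followed 24 h compound treatment of transiently transfected human HepG2 liver cells, with DMSO as baseline.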

Measured: AC50

CN1CCC[C@H]1c1cccnc1
inactive: [1] | [2] | [3] | [4] | [5] | [6] | [7] | [8] | [9] | [10] | [11] | [12] | [13]

CC(C)CCCCCCOC(=O)CCCCC(=O)OCCCCCCC(C)C
inactive: [1] | [2] | [3] | [14] | [4] | [15] | [6] | [7] | [8] | [9] | [10] | [16] | [11] | [17] | [12] | [18] | [19]

CCCCOCCO
inactive: [1] | [2] | [3] | [14] | [4] | [15] | [6] | [7] | [8] | [9] | [10] | [11] | [12]

CCCCCCCCC(=O)O
active: [10] 11.4 µM and 41.6 µM
inactive: [1] | [2] | [3] | [4] | [5] | [15] | [6] | [7] | [8] | [9] | [11] | [12] | [13] | [19]

CCCOC(=O)c1ccc(O)cc1
inactive: [1] | [2] | [3] | [4] | [5] | [15] | [6] | [7] | [8] | [9] | [10] | [16] | [11] | [20] | [17] | [12] | [13] | [19]
active: [4] 77.7 µM | [5] 168 µM | [13] 100 µM

COc1ccc([N+](=O)[O-])cc1N
inactive: [1] | [2] | [3] | [14] | [4] | [15] | [6] | [7] | [8] | [9] | [10] | [11] | [20] | [12]

CCCCCCCCOC(=O)CCCCCCCCC(=O)OCCCCCCCC
inactive: [1] | [2] | [3] | [14] | [4] | [15] | [6] | [7] | [8] | [9] | [10] | [16] | [11] | [12] | [18]

Cc1ccc(S(=O)(=O)O)c(C)c1
inactive: [1] | [2] | [3] | [14] | [4] | [15] | [10] | [16] | [13]

CCCOc1sc(C(=O)N2CCC(c3cc(CN)ccc3F)CC2)c(C)c1Br
active: [4] 1.49 µM | [6] 9.59 µM | [7] 5.41 µM | [8] 7.38 µM | [9] 9.89 µM | [11] 10.6 µM | [12] 4.84 µM | [18] 6.67 µM
inactive: [1] | [2] | [3] | [14] | [15] | [16] | [13] | [19]

Oc1cc2ccccc2c2ccccc12
active: [6] 8.37 µM | [7] 11.2 µM | [8] 8.07 µM | [9] 7.88 µM | [11] 10.3 µM | [12] 6.41 µM
inactive: [1] | [2] | [3] | [14] | [4] | [15] | [16] | [20] | [13] | [19]
